The values that follow come from PubChem BioAssay (EPA / NIEHS).

Assay [1] in a line: CEETOX_H295R_MTT_cell_viability: Viability Assessment in the CeeTox HT-H295R MTT Assay (AID 2283718; active means hit-call score of the fitted dose curve at least 0.9, where 1 is the maximum; inactive means score below 0.9). In a few lines: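 H295R cells prestimulated 48 h with 10 uM forskolin, then exposed 48 h to test chemical (0.1% DMSO final). Viability by MTT (0.5 mg/ml, 4 h, 37 C), absorbance 570/650 nm; percent change versus DMSO, bidirectional fit.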
The nature of assay [2]: CCTE_Simmons_CellTiterGLO_HEK293T: Viability Assessment in CCTE's Assays for Thyroperoxidase (TPO) Inhibition, Simmons Lab (AID 2283665).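 On AC50: cells exposed to compound for 24 h before readout; actives reduce ATP signal below DMSO vehicle meaning cytotoxicity.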 A digest of the protocol: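 HEK293T, 10 000 cells/well, DMEM + 1% FBS; 8-pt titration 5 nM–87.5 uM [final], 0.5% DMSO; 24 hr, 37C, 5% CO2; CellTiter-Glo luminescence; n=3 biological replicates.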
A general note: ATP-based viability assays read luminescence as a measure of living cells.

Assay [3] in a line: Tanguay_ZF_120hpf_TR_legacy: (Legacy) Oregon State University Tanguay Lab 120 Hour Post-fertilization zebrafish Assay for Touch Response (AID 2283667). In a few lines: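 Tropical 5D wild-type zebrafish embryos were exposed statically in sealed, foil-covered plates at 28C until 120 hpf, with 0.64% (vol/vol) final DMSO. Touch response was scored as present or absent; embryos that died were not scored.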

Assay [4] is described as follows: CCTE_Padilla_ZF_144hpf_TERATOSCORE: (Legacy) CCTE's 144 Hour Post-fertilization zebrafish Assay Teratoscore, Padilla Lab (AID 2283679; active means hit-call score of the fitted dose curve at least 0.9, where 1 is the maximum; inactive means score below 0.9;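 on AC50: zebrafish embryos with chorions exposed by immersion from 6-8 hpf to 5 dpf with daily renewal; teratogenicity score from eye scoring of death hatching and malformations at 144 hpf; higher score means more developmental defects relative to DMSO baseline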). In a few lines: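 Larvae scored by eye at 144 hpf for death, hatching and malformations after a day in clean Hanks'. Before that, daily-renewed exposure at 80 uM (0.4% DMSO, 26C) from roughly 6-8 hpf through 5 dpf, 4 embryos per chemical.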

Assay [5] can be described thus: Tanguay_ZF_120hpf_ActivityScore_legacy: (Legacy) Oregon State University Tanguay Lab 120 Hour Post-fertilization zebrafish Assay Score for Activity (AID 2283742).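 On AC50: static exposure from 6 hpf until 120 hpf at 28 °C.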 In a few lines: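 Tropical 5D wild-type zebrafish embryos, dechorionated with pronase at 4 hpf, were exposed singly from 6 hpf to 120 hpf statically at 28C in 0.64% DMSO. Malformations and mortality were scored as binary by brightfield, with the activity score combining 18 morphology components.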

Assay [6] deals with Luciferin 4-monooxygenase (Photinus pyralis) (UniProt P08659). Briefly: CCTE_Simmons_QuantiLum_inhib_2: CCTE's Firefly Luciferase Inhibition Assay, Simmons Lab (AID 2283767).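 On AC50: potency for inhibitors that lower luciferase luminescence relative to DMSO.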 A digest of the protocol:
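Luminescence loss relative to DMSO vehicle defines inhibition; detection reagent containing 150 uM D-luciferin and 147 uM dATP (final, pH 7.8) is injected immediately before each read. Enzyme is preincubated with an 8-point titration (5 nM–87.5 uM final) for 30 min at 37C.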

Assay [7] is described as follows: ACEA_AR_agonist_AUC_viability: ACEA Biosciences xCELLigence Real-Time Cell Analysis on Androgen Receptor Agonism for Viability (AID 2283775).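 On AC50: viability read 80 hours after compound addition.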 A digest of the protocol: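 Real-time impedance tracking of 22Rv1 growth, readings every 5 min for 5 h then hourly; area-under-curve viability endpoint at 80 hours, relative to DMSO. Compounds at eight concentrations, 1:4 steps, top 100 uM, n = 2.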

Assay [8] can be described thus: ACEA_AR_antagonist_AUC_viability: ACEA Biosciences xCELLigence Real-Time Cell Analysis on Androgen Receptor Antagonism for Viability (AID 2283776).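 Further: hits lower the growth signal relative to DMSO meaning cytotoxicity.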 In a few lines:
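22Rv1 human prostate cancer cells were seeded on electrode plates, monitored overnight, then exposed to eight 1:4 dilutions from 100 uM final. Impedance-based growth kinetics at 80 h gave an AUC viability endpoint normalized to DMSO.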

Assay [9] in a line: ACEA_ER_AUC_viability: ACEA Biosciences xCELLigence Real-Time Cell Analysis on Estrogen Receptor Agonism for Viability (AID 2283782).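 Further: continuous compound exposure with impedance area under curve over 80 h; hit means loss of impedance signal meaning reduced cell growth or viability.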 In a few lines:
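T-47D human breast cells in phenol red-free RPMI1640 with 10% charcoal-stripped FBS were dosed with an 8-point 1:4 dilution series from 100 uM top final concentration, in duplicate. Impedance-based growth was followed for 80 h; AUC analysed versus DMSO.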

A further assay has as its target AR (gene 367) (UniProt P10275). Briefly: ACEA_AR_agonist_80hr: ACEA Biosciences xCELLigence Real-Time Cell Analysis on Androgen Receptor Agonism for Proliferation (AID 2283783).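 Further: hits increase impedance growth signal above DMSO baseline.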 In a few lines:
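22Rv1 human prostate cancer cells were seeded after preconditioning in assay medium and monitored overnight, then dosed in an eight-point 1:4 dilution series from 100 uM (≤0.5% DMSO). Impedance-based growth was read at 80 h, gain-of-signal versus DMSO.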

For assay [10], the system named is Thyroperoxidase (TPO), gene 445522. Briefly: CCTE_Simmons_GUA_TPO: CCTE's Guaiacol Assay for Thyroperoxidase (TPO) Inhibition, Simmons Lab (AID 2283750). In a few lines:
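Porcine thyroid microsomes (25 ug) in 200mM potassium phosphate, preincubated 30 s at 37C with compound (8 concentrations, 5 nM–87.5 uM) and 35mM guaiacol; 1mM H2O2 starts reaction. Absorbance change at 450nm over first 80 s; loss of signal versus DMSO, three replicates.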

The nature of assay [11]: STM_H9_OrnithineISnorm_perc: Stemina devTOX quickPredict H9 human embryonic stem cell (hESC)-based Assay for Ornithine (ORN) Metabolite Biomarker, Normalized (AID 2283712; active means hit-call score of the fitted dose curve at least 0.9, where 1 is the maximum; inactive means score below 0.9;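 further: ornithine released into spent medium during last day measured by mass spectrometry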). In a few lines: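 H9 human embryonic stem cells kept pluripotent receive test chemical over 72 h, refreshed daily by media exchange. Media from the closing 24 h is deproteinized and analysed by UPLC-HRMS on an amide column; ornithine signal is scaled to labelled standard and vehicle.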

Assay [12] can be described thus: STM_H9_CystineISnorm_perc: Stemina devTOX quickPredict H9 human embryonic stem cell (hESC)-based Assay for Cystine (CYSS) Metabolite Biomarker, Normalized (AID 2283713; active means hit-call score of the fitted dose curve at least 0.9, where 1 is the maximum; inactive means score below 0.9). A digest of the protocol:
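H9 hESC, pluripotent; compound 72h, re-dosed q24h with medium change. Last-24h medium → 40% acetonitrile deproteinization → UPLC-HRMS. CYSS area / C13-CYSS standard, then % of 0.1% DMSO median.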

The nature of assay [13]: STM_H9_OrnCyssISnorm_ratio: Stemina devTOX quickPredict H9 human embryonic stem cell (hESC)-based Assay for Ornithine (ORN):Cystine (CYSS) Ratio (AID 2283714). In a few lines:
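Undifferentiated H9 hESCs were exposed to compound for 72h with media and chemical replaced every 24h. Final 24-h conditioned media were deproteinized and analysed by UPLC-HRMS. ORN and CYSS peak areas were normalized to C13 internal standards and the ratio taken versus 0.1% DMSO.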

Assay [14] can be described thus: STM_H9_NormalizedViability: Cytotoxicity Assessment at 120 hours in the Stemina devTOX quickPredict H9 human embryonic stem cell (hESC)-based Assay (AID 2283784). A digest of the protocol:
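Pluripotent H9 cells dosed, fresh medium plus compound q24h → cell layer read by CellTiter-Fluor → RFU blank-corrected, normalized to DMSO 0.1% mean. Loss-of-signal fit, DMSO as baseline.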

Assay [15] in a line: ArunA_NOG_NucleusCount: ArunA Biomedical's Neurite Outgrowth (NOG) Assay for Nucleus Count (AID 2283756). A digest of the protocol: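 Human H9-derived differentiated neurons were exposed for 48 h right after seeding. Hoechst-stained nuclei gated by size and intensity were counted by automated high-content imaging as viable neurons. Loss of signal vs DMSO.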
A short description of assay [16]: ArunA_NOG_NeuriteLength: ArunA Biomedical's Neurite Outgrowth (NOG) Assay for Neurite Length (AID 2283757). In a few lines:
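Differentiated human H9-derived neurons were exposed for 48 h from seeding, then stained with Hoechst and βIII-tubulin. Automated high-content imaging gave total neurite length per valid neuron, counting processes >10 um. Loss of signal was scored versus DMSO.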

The nature of assay [17]: ArunA_NOG_NeuritesPerNeuron: ArunA Biomedical's Neurite Outgrowth (NOG) Assay for Neurites Per Neuron (AID 2283758). In a few lines: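 Differentiated human H9-derived neurons exposed to chemicals for 48 h from seeding, then stained with Hoechst and βIII-tubulin/DyLight 488. Automated imaging counted neurites (processes >10 um) per valid neuron; loss of signal versus DMSO scored.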

A short description of assay [18]: ArunA_NOG_BranchPointsPerNeurite: ArunA Biomedical's Neurite Outgrowth (NOG) Assay for Branch Points Per Neurite (AID 2283759). A digest of the protocol: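 Automated image analysis traced neurites (processes >10 um) from valid cell bodies after Hoechst and βIII-tubulin staining. hNN cells from H9 embryonic stem cells, 48 h exposure. Fitted bidirectionally against DMSO.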

Several values for one entry are separate records, joined by “and”; a condition that tells them apart may be missing. Identical values can stand only once. Results filed as inconclusive are left out. A structure can be active in one record and inactive in another. Activity calls are given as the source filed them. How the source made its calls, unless noted: active means hit-call score of the fitted dose curve at least 0.9, where 1 is the maximum; inconclusive means response in the unintended direction; inactive means score below 0.9.

Chain of Luciferin 4-monooxygenase (Photinus pyralis) (P08659 whole entry, looked up): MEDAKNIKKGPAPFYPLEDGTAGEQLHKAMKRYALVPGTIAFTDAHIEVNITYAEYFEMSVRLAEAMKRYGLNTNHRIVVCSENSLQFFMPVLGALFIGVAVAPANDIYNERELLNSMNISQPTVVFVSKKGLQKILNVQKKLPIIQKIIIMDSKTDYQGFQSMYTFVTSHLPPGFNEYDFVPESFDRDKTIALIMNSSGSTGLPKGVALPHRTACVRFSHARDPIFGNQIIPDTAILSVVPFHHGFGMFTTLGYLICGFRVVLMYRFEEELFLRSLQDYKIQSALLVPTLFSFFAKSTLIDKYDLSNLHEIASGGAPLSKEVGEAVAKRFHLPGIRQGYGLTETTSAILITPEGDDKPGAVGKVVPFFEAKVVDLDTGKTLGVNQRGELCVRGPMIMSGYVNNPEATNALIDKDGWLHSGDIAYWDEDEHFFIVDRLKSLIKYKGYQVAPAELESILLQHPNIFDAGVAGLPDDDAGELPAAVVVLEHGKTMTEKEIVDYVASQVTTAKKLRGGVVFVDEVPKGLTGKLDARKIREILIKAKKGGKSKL
Chain of AR (gene 367) (P10275 whole entry, looked up): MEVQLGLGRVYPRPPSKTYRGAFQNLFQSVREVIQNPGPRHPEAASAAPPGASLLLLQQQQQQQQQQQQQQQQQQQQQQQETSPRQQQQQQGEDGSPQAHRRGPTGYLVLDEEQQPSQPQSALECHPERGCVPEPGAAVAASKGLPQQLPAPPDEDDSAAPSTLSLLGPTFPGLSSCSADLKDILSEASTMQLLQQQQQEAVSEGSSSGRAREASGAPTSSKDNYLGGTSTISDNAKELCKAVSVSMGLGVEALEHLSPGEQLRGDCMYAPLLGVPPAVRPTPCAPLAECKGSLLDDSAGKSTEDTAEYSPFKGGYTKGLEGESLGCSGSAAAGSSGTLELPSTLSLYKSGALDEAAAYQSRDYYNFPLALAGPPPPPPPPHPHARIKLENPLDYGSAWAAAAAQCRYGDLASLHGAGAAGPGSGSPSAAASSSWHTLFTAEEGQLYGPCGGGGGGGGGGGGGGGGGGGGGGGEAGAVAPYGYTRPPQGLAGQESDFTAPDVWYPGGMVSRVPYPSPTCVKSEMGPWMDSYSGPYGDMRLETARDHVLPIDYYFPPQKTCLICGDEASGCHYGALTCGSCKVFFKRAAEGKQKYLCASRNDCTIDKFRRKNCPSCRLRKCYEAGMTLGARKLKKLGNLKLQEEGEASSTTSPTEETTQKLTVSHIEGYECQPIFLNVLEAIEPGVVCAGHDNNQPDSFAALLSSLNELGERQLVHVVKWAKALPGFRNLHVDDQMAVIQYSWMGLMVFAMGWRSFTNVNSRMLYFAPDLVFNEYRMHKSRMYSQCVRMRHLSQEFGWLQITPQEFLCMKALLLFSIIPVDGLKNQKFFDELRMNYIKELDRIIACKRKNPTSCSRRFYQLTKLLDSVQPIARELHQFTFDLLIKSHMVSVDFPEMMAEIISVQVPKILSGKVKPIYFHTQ

Turning to `Cc1ccccc1OP(=O)(Oc1ccccc1C)Oc1ccccc1C`, the call in assay [1] was inactive.
For orientation: AC50 means the midpoint of the concentration-response curve, whichever way the signal moves. As to `CCCCCCCCCCCCc1cccc(S(=O)(=O)O)c1`, the AC50 in assay [2] was 30.4 µM (active); in [4], 53 µM (active); in [7], 76.7 µM (active); in assay [8], 75 µM (active); in assay [9], 83.1 µM (active). The compound was classed as inactive in [3], in assay [5] and in assay [6].
For `O=C1c2ccccc2C(=O)C1C(=O)C(c1ccccc1)c1ccc(Cl)cc1` (configuration not stated), the AC50 in assay [2] is 36.4 µM (active); in assay [7] it was 26.7 µM (active); in assay [8], 24.6 µM (active); in assay [9] it was 33 µM (active). The call (in assay [6]; in the assay with AR (gene 367)) was inactive.
With `CN(N=O)C(N)=O`, the compound was classed as inactive in assay [2] and in assay [6].
`N#Cc1cccnc1`: the outcome in assay [3], in assay [5], in [7], in assay [8] and in [9] was inactive.
With `Cc1cc(C(C)(C)c2ccc(O)c(C)c2)ccc1O`, the result in assay [1] was inactive.
On the same count and under the same terms, under `Oc1cccc(-c2ccccc2)c1` stands “inactive”.
As to `CCCCCCCCCCCCOS(=O)(=O)O`, the AC50 in assay [2] is 31.9 µM (active) and 92.3 µM (active); in assay [7], 77.7 µM (active); in assay [8], 72.1 µM (active). The outcome in [6] and in [8] was inactive.
Consider `C[C@]12CC[C@@H](O)C[C@@H]1CC[C@@H]1[C@@H]2CC[C@]2(C)C(=O)CC[C@@H]12`, for which the outcome in [1] was inactive.
On to `COc1ccccc1N`, for which the compound was classed as inactive in [2], in assay [3], in assay [5], in [6], in assay [7] and in [8]. The compound was called inactive in assay [9]. In [10], the AC50 was 33.2 µM (active).
For `N#CS`, the compound was called inactive in assay [2], in [11], in [12], in assay [6], in assay [7] and in assay [9].
In the case of `O=C(NC(=O)c1c(F)cccc1F)Nc1ccc(Cl)cc1`, the result in [2], in assay [6] and in assay [8] was inactive.
`O=c1[nH]c(=O)n(Cl)c(=O)n1Cl`: the call in assay [2], in [6], in assay [7] and in [8] was inactive.
Consider `COc1ccc(N)cc1`, for which the AC50 in [2] was 4.71 µM (active). Moreover, the call in [1], in assay [6], in assay [7] and in assay [8] was inactive.
Turning to `CC(C)O.CC(C)O.OCCN(CCO)CCO.OCCN(CCO)CCO.[Ti]`, the compound was classed as inactive in assay [3], in [4], in assay [11], in assay [5], in assay [7] and in [8]. Moreover, the outcome in [14] was inactive. Further, the AC50 in assay [12] was 74.1 µM (active); in assay [13], 72.4 µM (active).
Regarding `CCOc1ccc(N)cc1`, in assay [2], the AC50 was 28.4 µM (active). Also, the compound was classed as inactive in assay [6] and in assay [9].
For `Oc1c(Cl)cc(Cl)cc1Cl`, in assay [3], the compound was called inactive. The figures for the AC50 in assay [4] and in assay [5] were 3.97 µM (active) and 19.1 µM (active), respectively.
`OC(Cc1ccccc1Cl)(Cn1[nH]cnc1=S)C1(Cl)CC1` (configuration not stated): the outcome in assay [1] was inactive.
As to `Nc1ccc(N)cc1`, the AC50 in [2] is 32 µM (active); in assay [6] it was 13.9 µM (active). The call in [7] and in assay [8] was inactive.
With `OC(Cc1ccccc1Cl)(Cn1cncn1)C1(Cl)CC1` (configuration not stated), the call in assay [1] was inactive.
For the compound `Nc1ncn[nH]1`, the compound was called inactive in assay [2], in [11], in assay [12], in assay [13], in assay [15] and in assay [16]. Also, the outcome in assay [17], in [18], in assay [6], in [7] and in assay [9] was inactive.
On to `Oc1cc(Cl)c(Cl)cc1Cl`, for which the outcome in [3] and in assay [9] was inactive. For the same compound, the AC50 was 5.5 µM (active) in assay [4], 32.1 µM (active) in assay [5], 64.8 µM (active) in assay [7] and 71.8 µM (active) in assay [8].
With `N#CCCC(Br)(C#N)CBr` (configuration not stated), the AC50 in [13] was 70.1 µM (active); in assay [14], 95.3 µM (active). The call in assay [8] was inactive.
In the case of `N#CCC#N`, the outcome (in assay [2]; in [6]; in [7]; in assay [8]; with AR (gene 367)) was inactive.
